Assay results from PubChem BioAssay (NCI).
About 83,000 compounds went through this panel and 20% of them were active in at least one assay; those are over-represented in the sample as a whole.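 The endpoint reported here, percent growth, reads 100 for growth as untreated, 0 for no net growth and -100 for all cells dead.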 The source made the active and inactive calls. The calls were made as follows: active = growth percent below 10; inactive = the rest.

Tested on: HS 578T breast
Assay: NCI-60 one-dose screen, 48 h (100 = growth as untreated, 0 = no growth, -100 = all killed)
Settings: 10 µM unless noted

With `O=C(N/N=C/c1ccccc1Cl)c1cccc2ccccc12` as the molecule, how does the growth read?
The growth was 95.6% (inactive).

How did the growth turn out when `CCOP1(=O)CC(C)=C(Cl)C(P(=O)(O)O)C1` (stereo not drawn) was run?
The growth was 107% (inactive).

How did the growth turn out when `NC(N)=Nc1ccc(/C=C2\C=Cc3ccccc32)cc1` was run?
Its growth is 81.3% (inactive).

How did the growth turn out when `C/C=C(/C)C(=O)OC1C=C(CO)C(=O)C(OC(=O)C(C)(O)C(C)Cl)C1C(C)C` (stereo not drawn) was run?
The growth was 30.7% (inactive).

How did the growth turn out when `CN1CCN(Cc2ccc(NC(=O)c3ccc(C#Cc4c(N)ncc5ccc(F)cc45)cc3)cc2C(F)(F)F)CC1` was run?
The growth was 29.9% (inactive).

For `CCCCCCCCC(=O)Nc1ccc(O)cc1`, which growth is on record?
The growth was 103% (inactive).

With `COc1cc(/C=C/C(=O)c2ccc(F)cc2)ccc1OCCCCOc1cc2c(cc1OC)C(=O)N1CCCC1C=N2` (stereo not drawn) as the molecule, how does the growth read?
Its growth is 6.29% (active).

Which growth does the source give for `COc1ccc(-c2cc(C#N)c(NNC(C)=O)[nH]2)cc1` here?
Its growth is 107% (inactive).

Which growth does the source give for `COc1cc(-c2nc(/C=C3/C(=O)Nc4ccccc43)c3ccccn23)cc(OC)c1OC` here?
Its growth is 76.9% (inactive).

With `CCN(CC)CCNc1ncnc2c1cnn2-c1ccc(Cl)cc1` as the molecule, how does the growth read?
Its growth is 77.5% (inactive).

`Nc1cc2c(cc1Br)[nH]c(=O)c1ccccc12` was tested. Which growth did it give?
The growth was 73.3% (inactive).

With `COc1ccc(C(=O)CN2C(=O)NC(c3ccccc3)(c3ccccc3)C2=O)cc1` as the molecule, how does the growth read?
The growth was 89.3% (inactive).

With `CC[C@@H](C)/C=C(C)/C=C/C(=O)c1c(O)c(-c2ccc(OC(=O)[C@@]34CC[C@@](C)(C(=O)O3)C4(C)C)cc2)cn(O)c1=O` as the molecule, how does the growth read?
The growth was 57.2% (inactive).

How did the growth turn out when `COc1ccc2c(N)ncc(C#Cc3cc(C(=O)Nc4ccc(CN5CCN(C)CC5)c(C(F)(F)F)c4)cnc3C)c2c1` was run?
Its growth is 30% (inactive).

`COc1cc2c(cc1OC)C(Cc1cc(OC)c(OC)cc1[N+](=O)[O-])=NCC2` was tested. Which growth did it give?
The growth was 87.8% (inactive).

`Cc1ccc(C(=O)C(Br)C(Br)c2ccccc2)cc1` (stereo not drawn) was tested. Which growth did it give?
The growth was 98.2% (inactive).

With `Br/C(=N\Nc1nn[nH]n1)c1ccccc1` as the molecule, how does the growth read?
Its growth is 99.4% (inactive).

For `O=C(Nc1cccc(Cn2c(=O)[nH]c3ccc(Oc4ncccn4)cc3c2=O)c1)c1cccc(F)c1`, which growth is on record?
Its growth is 92.8% (inactive).

`Cc1c(C(N)=O)sc2c1c(=O)n(Cc1ccccc1)c1nnc(S(C)(=O)=O)n21` was tested. Which growth did it give?
The growth was 87.5% (inactive).

`COc1ccc(C(=O)N2N=C(c3ccc(Br)cc3)CC2c2cn(-c3ccccc3)nc2-c2ccccc2)cc1` (stereo not drawn) was tested. Which growth did it give?
The growth was 85.2% (inactive).

How did the growth turn out when `CCOC(=O)CNS(=O)(=O)CC(=O)c1ccccc1` was run?
The growth was 124% (inactive).

Which growth does the source give for `COc1ccc(C(=O)c2no[n+]([O-])c2C(=O)c2ccc(OC)cc2)cc1` here?
The growth was 108% (inactive).

For `C=C(NC(=O)[C@H](C(C)C)N(C)c1cccc2[nH]ccc12)C(=O)OC`, which growth is on record?
The growth was 102% (inactive).

Which growth does the source give for `O=C(Cc1ccccc1[N+](=O)[O-])c1ccc2c(c1)OCO2` here?
The growth was 93.3% (inactive).

How did the growth turn out when `COC(=O)c1c[n+]([O-])ccc1OC` was run?
Its growth is 109% (inactive).

How did the growth turn out when `O=C(CN1CCN(c2cccc(Cl)c2)CC1)N1CCN(c2nnc(-c3ccc(Cl)cc3)c(-c3ccc(Cl)cc3)n2)CC1` was run?
The growth was 61.9% (inactive).

`CC(C)C(=O)c1ccc(Cl)s1` was tested. Which growth did it give?
The growth was 100% (inactive).

For `CCOC(=O)c1csc(-c2ccc(COC(=O)c3ccccc3)o2)n1`, which growth is on record?
Its growth is 111% (inactive).

Which growth does the source give for `OCCN1CCN(CC/C=C2/c3ccccc3Sc3ccc(C(F)(F)F)cc32)CC1` here?
The growth was 67.7% (inactive).

With `CCCCCCCCCCCCCCCCCC(=O)Nc1ccc(O)cc1` as the molecule, how does the growth read?
Its growth is 104% (inactive).

With `OCCN1CCCN(CCCN2c3ccccc3Sc3ccc(C(F)(F)F)cc32)CC1` as the molecule, how does the growth read?
Its growth is 29.1% (inactive).

`Cc1c(CN(C)C)cc(C(C)C)cc1C(C)C` was tested. Which growth did it give?
The growth was 124% (inactive).

For `CC(=O)Oc1cc2ccccc2cc1C(C)C`, which growth is on record?
Its growth is 99.8% (inactive).

How did the growth turn out when `COc1cc2cc3cc4cc(OC)c(OC)cc4c(C)[n+]3cc2cc1OC` (tested in a mixture with another compound) was run?
Its growth is 90.1% (inactive).

With `COc1ccc(NC(=O)/C=C(C)/C=C/C=C(C)/C=C/C2=C(C)CCCC2(C)C)cc1` as the molecule, how does the growth read?
Its growth is 87.9% (inactive).

For `O=C1C(Cl)=C(SC2=NCCN2)C(=O)c2ccccc21`, which growth is on record?
The growth was 93.1% (inactive).

`Cc1ccc(C(=O)Nc2ccc(CN3CCN(C)CC3)c(C(F)(F)F)c2)cc1C#Cc1cnc(N)c2ccc(F)cc12` was tested. Which growth did it give?
Its growth is -30.2% (active).

With `Cc1ncc(C(=O)Nc2ccc(CN3CCN(C)CC3)c(C(F)(F)F)c2)cc1C#Cc1c(N)ncc2ccccc12` as the molecule, how does the growth read?
The growth was -25.5% (active).
